About 83,000 compounds went through this panel and 20% of them were active in at least one assay; those are over-represented in the sample as a whole.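 Values shown are percent growth following 48 h exposure of cells in 96-well plates to a single concentration of compound; below 10 was considered active.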 Unmarked numbers belong to inactive results. Activity calls are given as the source filed them.
test system: HL-60(TB) leukemia; assay: NCI-60 one-dose screen, 48 h (100 = growth as untreated, 0 = no growth, -100 = all killed); conditions: 10 µM unless noted

| SMILES | growth |
| --- | --- |
| COc1ccc(C2OCC(C)(C)CO2)cc1OC | 100% |
| c1ccc(C2CC(c3cccc(Nc4ccncc4)c3)=NN2c2ccccc2)cc1 (stereo not given) | -8.94% (active) |
| CC(=O)Oc1cc(C)c(OC(C)=O)c(C)c1C | 101% |
| c1ccn2nnnc2c1 | 116% |
| COc1cc(C2CC(c3ccc4c(c3)OCO4)=NN2C=O)cc(OC)c1OC (stereo not given) | 0.568% (active) |
| CCOC(=O)c1c(C)nn(CC(O)c2ccccc2)c1NC(=O)Nc1cccc(F)c1 (stereo not given) | 107% |
| O=C(O)[C@@H]1[C@H]2C[C@H]3c4[nH]c5ccccc5c4CCN3C[C@@H]2CC[C@@H]1O | 128% |
| O=C(Nc1ccc(Nc2ccncc2)cc1)c1ccc(Nc2ccnc3ccc([N+](=O)[O-])cc23)cc1 | 79.9% |
| CC(C)[C@H](CN)NC[C@H](C)NS(=O)(=O)c1ccc(C(C)(C)C)cc1 | 95.4% |
| C=C1C(=O)O[C@H]2[C@H]1CC/C(COC(=O)NCC(C)c1ccc(CC(C)C)cc1)=C\CC[C@@]1(C)O[C@@H]21 (stereo not given in full) | -29.8% (active) |
| CN1CCN(C(=O)OCc2nc3c(N4CCOCC4)nc(-c4ccccc4)nc3n2C)CC1 | -32.5% (active) |
| COC(=O)CCCCCCCCC1(C)C=CC(C(C)O)=CC1 (stereo not given) | 99.4% |
| CSc1nc2c(c(=O)n1C)C1(C(=O)N(Cc3ccccc3)c3ccccc31)c1c(nc(SC)n(C)c1=O)N2 | 73.4% |
| Nc1c(C(=O)Nc2cccc3ncccc23)sc2nc3c(cc12)CN(Cc1ccccc1)CC3 | 48.6% |
| COC(=O)c1ccc(CSc2nnc(-c3ccncc3)o2)cc1 | 95.5% |
| CCN(CC)S(=O)(=O)c1ccc(S(=O)(=O)N2CCC[C@@H](C(=O)N3CCN(c4nc(C(C)C)no4)CC3)C2)cc1 | 68.5% |
| CC1Cc2ccc(OCCN(C)C)cc2C1=O (stereo not given) | 111% |
| CCOC(=O)NCCCC(=O)NCCc1ccccc1 | 102% |
| CC/C=C\C[C@H]1C/C=C2/C(=O)C(Cl)=C[C@@H]2C/C=C\CCCC(=O)O1 | -6.91% (active) |
| Cc1sc2nc(NCCN)[nH]c(=O)c2c1C | 115% |

| SMILES | growth |
| --- | --- |
| CC(=O)CSc1ncnc2nc[nH]c12 | 103% |
| CCOC(=O)Nc1ccc2c(c1)/C(=N\NC(=S)NC)c1ccccc1-2 | 103% |
| CCCCC(CC#N)(CCC)CCC | 104% |
| CCCCCCCN(CCCCCCC)C(=N)c1ccc(OC)c2ccccc12 | -66.4% (active) |
| CSc1nc(CC(C)C)c(C#N)c(=O)n1C | 78.7% |
| CCOC(=O)C(Cc1cc(I)c(O)c(I)c1)NC(=O)c1ccccc1 (stereo not given) | 90.2% |
| CC1(C)CC(=O)C2=C(C1)N(c1ccc(OC(F)(F)F)cc1)C(N)=C(C#N)C2c1ccc(Cl)cc1 (stereo not given) | 102% |
| O=C(/C=C/C12c3ccccc3C(c3ccccc31)C1C(=O)NC(=O)C12)c1ccc(Cl)cc1 (stereo not given) | -6.98% (active) |
| O=C(/C=C/c1cc(CN2CCOCC2)c(O)c2ncccc12)c1cc(CN2CCOCC2)c(O)c2ncccc12 | 22% |
| CC(O)(c1ccccc1)C(c1ccccc1)C1CCCCN1 (stereo not given) | 78.9% |
| COC(=O)c1c2c(c(C)[n+]([O-])c1C)C(=O)C=C(NCc1ccc(OC)cc1)C2=O | -30.5% (active) |
| O=C(CSc1nnnn1-c1ccccc1)Nc1ccc(Oc2ccccc2)cc1 | 110% |
| O=C1CCC(C(=O)N/N=C/c2cc(F)ccc2F)N1 (stereo not given) | 99.2% |
| COc1ccc(/C=C2\C=C(c3ccccc3)N(CCc3ccccc3)C2=O)cc1OC | 19.6% |
| CCCCOC(=O)Oc1ccc(C(=O)Oc2ccc(OCC)cc2)cc1 | 109% |
| COC(=O)/C=C1/SC(=Nc2ccc(F)cc2)N(CCc2c[nH]c3ccc(O)cc23)C1=O | -8.07% (active) |
| O=C(O)c1cn(C2CC2)c2cc(N3CCN(Cc4nnc(Nc5ccccc5)o4)CC3)c(F)cc2c1=O | 91.4% |
| COc1cc(-c2ccc3cc(OC)c(OC)c(OC)c3c2)cc(OC)c1OC | 67.4% |
| COc1ccc(-c2cc(-c3ccc(Cl)cc3)c(C#N)c(=O)n2Cc2ccc(C(=O)Nc3ccccc3N)cc2)cc1 | 84.7% |
| O=C(O)c1cccc2c1-c1ccc(Cl)cc1C2 | 78.1% |
